The target of assay [1] is human Beta-secretase (BACE), BACE1 (gene 23621) (UniProt P56817). In words: NVS_ENZ_hBACE: NovaScreen (NVS) Enzymatic Assay for human Beta-secretase (BACE) (AID 2283140).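 Further: hits are inhibitors that reduce fluorescent substrate signal versus DMSO.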 Summed up:
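Compounds were first tested in duplicate at 25 uM, then actives in concentration series, against recombinant BACE1 from SF9 cells. Enzyme activity was measured by fluorescence intensity 1 hour after dosing, with DMSO as negative control.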

Assay [2] has as its target human Vascular Endothelial Growth Factor Receptor 1 (VEGFR1), FLT1 (gene 2321) (UniProt P17948). In words: NVS_ENZ_hVEGFR1: NovaScreen (NVS) Enzymatic Assay for human Vascular Endothelial Growth Factor Receptor 1 (VEGFR1) (AID 2283226). The procedure, abridged: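 Cell-free assay of recombinant human VEGFR1 kinase with substrate, measured 1 h after dosing; fluorescence with electrophoretic mobility-shift separation of substrate and product, referenced to DMSO; primary screen at 25 uM in duplicate, actives then run in concentration series.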

The nature of assay [3]: STM_H9_NormalizedViability: Cytotoxicity Assessment at 120 hours in the Stemina devTOX quickPredict H9 human embryonic stem cell (hESC)-based Assay (AID 2283784). The procedure, abridged:
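Pluripotent H9 cells dosed, fresh medium plus compound q24h → cell layer read by CellTiter-Fluor → RFU blank-corrected, normalized to DMSO 0.1% mean. Loss-of-signal fit, DMSO as baseline.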

The target in assay [4] is human Thyroid Receptor Alpha (TRa), THRA (gene 7067) (UniProt P10827). In words: NVS_NR_hTRa_Antagonist: NovaScreen (NVS) Nuclear Receptor Binding Assay for human Thyroid Receptor Alpha Antagonism (TRa) (AID 2283362). The procedure, abridged: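 Cell-free binding assay on extracted receptor protein, read 1 h after chemical dosing by AlphaLISA chemiluminescence; loss of signal relative to DMSO baseline marks antagonism. Primary screen ran in duplicate at 25 uM, with concentration series for actives.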
human Thyroid Receptor Alpha (TRa), THRA (gene 7067), sequence (P10827 whole entry, looked up): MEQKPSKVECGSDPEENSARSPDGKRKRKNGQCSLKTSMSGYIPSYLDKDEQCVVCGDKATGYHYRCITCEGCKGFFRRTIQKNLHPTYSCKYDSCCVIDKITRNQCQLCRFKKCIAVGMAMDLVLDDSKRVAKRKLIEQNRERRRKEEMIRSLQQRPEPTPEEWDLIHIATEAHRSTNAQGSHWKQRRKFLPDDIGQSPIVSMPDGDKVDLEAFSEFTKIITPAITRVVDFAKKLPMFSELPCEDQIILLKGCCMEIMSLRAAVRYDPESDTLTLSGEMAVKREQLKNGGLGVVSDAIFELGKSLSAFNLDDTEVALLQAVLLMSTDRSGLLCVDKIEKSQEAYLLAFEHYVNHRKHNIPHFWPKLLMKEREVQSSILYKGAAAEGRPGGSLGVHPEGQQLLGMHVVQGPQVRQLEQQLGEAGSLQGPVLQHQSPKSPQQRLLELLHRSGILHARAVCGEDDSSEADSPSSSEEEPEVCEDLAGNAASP

Assay [5] is described as follows: CCTE_Shafer_MEA_dev_AB: CCTE's Alamar Blue Assay for Cytotoxicity in the Neural Network Formation Assay, Shafer Lab (AID 2284083).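 Further: resazurin reduction fluorescence as viability of cultured neurons; twelve days of exposure from plating with re-dosing on DIV 5 and 9.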 Summed up:
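Cytotoxicity companion to the developmental MEA: primary rat cortical neurons, 12-day exposure starting day 0, compound refreshed DIV 5 and 9; resazurin fluorescence, fitted against DMSO vehicle.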
Background: The colour change of resazurin is a common sign of viable cells or microbes.

The next assay has as its system rat CYP3A1, gene 25642. In words: NVS_ADME_rCYP3A1: NovaScreen (NVS) CYP450-related Enzyme Activity (ADME) Assay for rat CYP3A1 (AID 2283126). Summed up: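 Cell-free recombinant CYP assay with fluorescent substrate, read 0.5 h after dosing. Screened at 10 uM in duplicate, hits at up to 20 uM in concentration-response; loss of signal versus acetonitrile baseline.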

For the next assay, the system named is DIO1 (gene 1733). In words: CCTE_GLTED_hDIO1: CCTE's human Deiodinase 1 (DIO1) Inhibition Assay, Great Lakes Toxicology and Ecology Division (GLTED) Lab (AID 2283987).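 Further: isolated human DIO1 enzyme in a cell-free setup rather than cells; enzyme activity read as free iodide liberated from substrate via Sandell-Kolthoff colorimetry.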 Summed up: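 Cell-free human DIO1 enzyme was incubated with test chemical for 3 h, and iodide released from substrate was measured by Sandell-Kolthoff absorbance. Loss of signal versus DMSO baseline indicated inhibition; plates were run in triplicate.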

The test system of another assay is DIO2 (gene 1734). In words: CCTE_GLTED_hDIO2: CCTE's human Deiodinase 2 (DIO2) Inhibition Assay, Great Lakes Toxicology and Ecology Division (GLTED) Lab (AID 2284050). Summed up: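 hDIO2 enzyme + test chem, 3 h → free iodide from substrate; step 2: Sandell-Kolthoff (Ce IV reduction by As, iodide-catalysed), spectrophotometric read. Triplicate plates; DMSO = baseline.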

For the next assay, the system named is DIO3 (gene 1735). In words: CCTE_GLTED_hDIO3: CCTE's human Deiodinase 3 (DIO3) Inhibition Assay, Great Lakes Toxicology and Ecology Division (GLTED) Lab (AID 2284055).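 Further: potency is for inhibition seen as loss of released iodide signal.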 The procedure, abridged:
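Absorbance from the Sandell-Kolthoff reaction reports iodide released by human DIO3 during a 3-hour incubation with chemical. Inhibition scored as signal loss against DMSO controls.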

Assay [6] deals with frog Estrogen Receptor (ESR2), gene 100174814. In words: ATG_frER2_XSP1: Attagene TRANS-FACTORIAL Multi-Species (XSP1) HepG2 Assay for frog Estrogen Receptor (ESR2) (AID 2283774). Summed up:
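HepG2 cells transiently transfected with GAL4-UAS multiplexed reporter units expressing chimeric NR-Gal4 proteins; reporter mRNA measured 24 h after dosing by RT-PCR, FAM labeling, HpaI digestion and capillary electrophoresis. Gain-of-signal relative to DMSO; 3 nM 6-alpha-fluorotestosterone present.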

The subject of assay [7] is zebrafish Estrogen Receptor (ESR2A), gene 317734. In words: ATG_zfER2a_XSP1: Attagene TRANS-FACTORIAL Multi-Species (XSP1) HepG2 Assay for zebrafish Estrogen Receptor (ESR2A) (AID 2283778). The procedure, abridged:
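HepG2 cells transiently transfected with multiplexed GAL4-UAS reporter units and chimeric NR-GAL4 receptors; 24 h compound exposure with 3 nM 6-alpha-fluorotestosterone present. Reporter mRNA quantified by RT-PCR and capillary electrophoresis, gain-of-signal fitted relative to DMSO.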

In assay [8] the target is chicken Estrogen Receptor (ESR1), ESR1 (gene 396099) (UniProt P06212). In words: ATG_chERa_XSP1: Attagene TRANS-FACTORIAL Multi-Species (XSP1) HepG2 Assay for chicken Estrogen Receptor (ESR1) (AID 2283779). The procedure, abridged:
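HepG2 cells transiently transfected with multiplexed GAL4-UAS reporter units expressing chimeric NR-Gal4 proteins; 3 nM 6-alpha-fluorotestosterone present. Reporter mRNA measured 24 h after dosing by RT-PCR, FAM labelling, HpaI digest and capillary electrophoresis; gain of signal versus DMSO.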

Assay [9] deals with turtle Estrogen Receptor (ESR1), gene 101933533. In words: ATG_trERa_XSP1: Attagene TRANS-FACTORIAL Multi-Species (XSP1) HepG2 Assay for turtle Estrogen Receptor (ESR1) (AID 2283781). Summed up: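 HepG2 cells transiently transfected with GAL4-UAS reporter units and chimeric NR-Gal4 constructs, dosed for 24 h with 3 nM 6-alpha-fluorotestosterone present. Reporter mRNA was quantified by RT-PCR, fluorescent labelling and capillary electrophoresis, with gain of signal fitted relative to DMSO.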

Assay [10] is described as follows: ATG_M_19_XSP1: Attagene TRANS-FACTORIAL Multi-Species (XSP1) HepG2 Assay for M19 Transcription Factor (Internal Marker) (AID 2283798). The procedure, abridged:
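HepG2 cells transiently transfected with multiplexed GAL4-UAS reporter units, dosed 24 h with 3 nM 6-alpha-fluorotestosterone present for partial AR stimulation. Reporter mRNA measured by RT-PCR with capillary electrophoresis; gain-of-signal fitted relative to DMSO.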

Assay [11] can be described thus: ATG_M_32_XSP1: Attagene TRANS-FACTORIAL Multi-Species (XSP1) HepG2 Assay for M32 Transcription Factor (Internal Marker) (AID 2283799). Summed up:
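HepG2 cells transiently transfected with multi-species TRANS reporter units, dosed 24 h with 3 nM 6-alpha-fluorotestosterone present. Internal-marker reporter mRNA quantified by RT-PCR and capillary electrophoresis; positive-direction fit versus DMSO.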

Assay [12] deals with zebrafish Peroxisome Proliferator-activated Receptor gamma (PPARg), gene 557037. In words: ATG_zfPPARg_XSP1: Attagene TRANS-FACTORIAL Multi-Species (XSP1) HepG2 Assay for zebrafish Peroxisome Proliferator-activated Receptor gamma (PPARg) (AID 2283801). Summed up: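 HepG2 cells transiently transfected with GAL4-UAS reporter units including a zebrafish PPARg–GAL4 chimera, dosed 24 h with 3 nM 6-alpha-fluorotestosterone present. Reporter mRNA quantified by RT-PCR, FAM labelling, HpaI digestion and capillary electrophoresis; induction versus DMSO.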

For assay [13], the system named is turtle Thyroid Hormone Receptor, alpha (TRa), gene 101949057. In words: ATG_trTRa_XSP1: Attagene TRANS-FACTORIAL Multi-Species (XSP1) HepG2 Assay for turtle Thyroid Hormone Receptor, alpha (TRa) (AID 2283806). The procedure, abridged:
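HepG2 cells transiently transfected with GAL4-UAS reporter units and chimeric receptor-Gal4 constructs, with 3 nM 6-alpha-fluorotestosterone present. Reporter mRNA was quantified 24 h after dosing by RT-PCR, 6-FAM labelling and capillary electrophoresis; gain of signal versus DMSO.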

In assay [14] the target is zebrafish Thyroid Hormone Receptor alpha (TRa), thraa (gene 30670) (UniProt Q98867). In words: ATG_zfTRa_XSP1: Attagene TRANS-FACTORIAL Multi-Species (XSP1) HepG2 Assay for zebrafish Thyroid Hormone Receptor alpha (TRa) (AID 2283807). Summed up: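 HepG2 cells transiently transfected with GAL4-UAS reporter units including a zebrafish TRa–Gal4 chimera, dosed 24 h with 3 nM 6-alpha-fluorotestosterone present. Reporter mRNA quantified by RT-PCR and capillary electrophoresis; gain versus DMSO.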
zebrafish Thyroid Hormone Receptor alpha (TRa), thraa (gene 30670), sequence (Q98867 whole entry, looked up, the tested form may be a part): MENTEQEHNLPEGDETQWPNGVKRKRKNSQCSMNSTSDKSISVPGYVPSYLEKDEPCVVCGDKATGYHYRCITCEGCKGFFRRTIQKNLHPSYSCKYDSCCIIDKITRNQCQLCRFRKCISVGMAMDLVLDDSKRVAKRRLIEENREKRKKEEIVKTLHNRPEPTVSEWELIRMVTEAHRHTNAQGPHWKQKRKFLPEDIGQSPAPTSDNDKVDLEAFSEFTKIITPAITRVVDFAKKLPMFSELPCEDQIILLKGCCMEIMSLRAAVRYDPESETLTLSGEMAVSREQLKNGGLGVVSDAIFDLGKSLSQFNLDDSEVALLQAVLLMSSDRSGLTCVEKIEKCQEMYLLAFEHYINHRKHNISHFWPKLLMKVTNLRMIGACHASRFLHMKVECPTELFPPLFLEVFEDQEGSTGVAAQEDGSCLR

Assay [15] addresses human Thyroid hormone Receptor beta (TRb), THRB (gene 7068) (UniProt P10828). In words: ATG_hTRb_XSP1: Attagene TRANS-FACTORIAL Multi-Species (XSP1) HepG2 Assay for human Thyroid hormone Receptor beta (TRb) (AID 2283808). Summed up:
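HepG2 cells transiently transfected with reporter units driving GAL4-UAS reporters for chimeric NR-Gal4 proteins; 24 h chemical exposure with 3 nM 6-alpha-fluorotestosterone present. Reporter mRNA quantified by RT-PCR and capillary electrophoresis, gain of signal versus DMSO.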

Assay [16] has as its target zebrafish Thyroid Hormone Receptor beta (TRb), thrb (gene 30607) (UniProt Q9PVE4). In words: ATG_zfTRb_XSP1: Attagene TRANS-FACTORIAL Multi-Species (XSP1) HepG2 Assay for zebrafish Thyroid Hormone Receptor beta (TRb) (AID 2283809). The procedure, abridged: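 HepG2 cells transiently transfected with multiplexed GAL4-UAS reporter units expressing chimeric zebrafish TRb–Gal4. Dosed 24 h with 3 nM 6-alpha-fluorotestosterone present; reporter mRNA measured by RT-PCR, HpaI digestion and capillary electrophoresis; gain of signal versus DMSO.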

A word on the AC50: it is the concentration at which the activity in the assay is half-maximal.

The structures appear in SMILES notation. Records with an inconclusive call do not appear. Active and inactive are the calls of the source. How the source made its calls: active means hit-call score of the fitted dose curve at least 0.9, where 1 is the maximum; inconclusive means response in the unintended direction; inactive means score below 0.9.

human Vascular Endothelial Growth Factor Receptor 1 (VEGFR1), FLT1 (gene 2321), sequence (P17948 whole entry, looked up): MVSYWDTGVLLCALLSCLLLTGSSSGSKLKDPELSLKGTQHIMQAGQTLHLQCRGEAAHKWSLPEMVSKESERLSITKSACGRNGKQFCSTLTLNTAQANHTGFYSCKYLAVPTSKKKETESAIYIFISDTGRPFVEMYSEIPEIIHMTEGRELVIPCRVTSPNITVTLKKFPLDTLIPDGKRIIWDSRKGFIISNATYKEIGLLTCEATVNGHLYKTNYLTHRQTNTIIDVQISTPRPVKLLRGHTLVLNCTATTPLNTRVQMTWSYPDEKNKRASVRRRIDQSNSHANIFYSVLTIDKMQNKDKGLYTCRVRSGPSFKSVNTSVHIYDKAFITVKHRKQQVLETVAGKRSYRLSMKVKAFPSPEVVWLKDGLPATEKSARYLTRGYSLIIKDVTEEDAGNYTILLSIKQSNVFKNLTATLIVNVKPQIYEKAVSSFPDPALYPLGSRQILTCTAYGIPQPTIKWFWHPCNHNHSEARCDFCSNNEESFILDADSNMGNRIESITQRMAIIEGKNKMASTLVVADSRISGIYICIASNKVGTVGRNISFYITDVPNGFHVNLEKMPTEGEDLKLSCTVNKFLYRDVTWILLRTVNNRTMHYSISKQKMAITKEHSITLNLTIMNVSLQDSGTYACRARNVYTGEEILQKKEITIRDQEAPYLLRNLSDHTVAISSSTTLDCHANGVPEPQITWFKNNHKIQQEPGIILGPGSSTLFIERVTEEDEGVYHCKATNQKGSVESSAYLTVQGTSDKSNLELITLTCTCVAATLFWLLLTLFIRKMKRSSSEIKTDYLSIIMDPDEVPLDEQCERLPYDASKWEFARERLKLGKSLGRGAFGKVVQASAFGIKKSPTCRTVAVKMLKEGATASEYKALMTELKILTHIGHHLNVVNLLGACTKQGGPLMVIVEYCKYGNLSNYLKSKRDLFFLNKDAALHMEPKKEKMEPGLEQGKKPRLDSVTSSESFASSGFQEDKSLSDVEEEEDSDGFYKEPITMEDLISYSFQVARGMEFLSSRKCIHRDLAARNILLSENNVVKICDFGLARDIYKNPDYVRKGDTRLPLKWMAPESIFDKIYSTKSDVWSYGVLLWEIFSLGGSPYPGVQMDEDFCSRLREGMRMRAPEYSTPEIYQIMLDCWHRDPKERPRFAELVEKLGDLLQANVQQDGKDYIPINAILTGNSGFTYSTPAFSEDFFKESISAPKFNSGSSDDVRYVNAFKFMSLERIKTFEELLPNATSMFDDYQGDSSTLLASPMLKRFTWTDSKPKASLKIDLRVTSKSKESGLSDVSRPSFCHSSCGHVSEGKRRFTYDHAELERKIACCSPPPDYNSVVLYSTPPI
human Thyroid hormone Receptor beta (TRb), THRB (gene 7068), sequence (P10828 whole entry, looked up, the tested form may be a part): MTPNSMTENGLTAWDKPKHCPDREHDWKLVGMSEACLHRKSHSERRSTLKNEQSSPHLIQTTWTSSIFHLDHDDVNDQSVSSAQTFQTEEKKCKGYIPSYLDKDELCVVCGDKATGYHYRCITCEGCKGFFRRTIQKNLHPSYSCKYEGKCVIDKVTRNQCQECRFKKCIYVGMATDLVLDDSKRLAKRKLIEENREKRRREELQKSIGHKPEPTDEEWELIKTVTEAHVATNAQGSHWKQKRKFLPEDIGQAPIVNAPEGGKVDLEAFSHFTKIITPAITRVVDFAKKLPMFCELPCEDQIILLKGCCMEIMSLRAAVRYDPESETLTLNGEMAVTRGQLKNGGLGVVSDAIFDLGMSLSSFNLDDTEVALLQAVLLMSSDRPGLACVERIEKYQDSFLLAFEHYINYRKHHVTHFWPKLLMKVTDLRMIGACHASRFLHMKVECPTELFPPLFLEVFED
zebrafish Thyroid Hormone Receptor beta (TRb), thrb (gene 30607), sequence (Q9PVE4 whole entry, looked up, the tested form may be a part): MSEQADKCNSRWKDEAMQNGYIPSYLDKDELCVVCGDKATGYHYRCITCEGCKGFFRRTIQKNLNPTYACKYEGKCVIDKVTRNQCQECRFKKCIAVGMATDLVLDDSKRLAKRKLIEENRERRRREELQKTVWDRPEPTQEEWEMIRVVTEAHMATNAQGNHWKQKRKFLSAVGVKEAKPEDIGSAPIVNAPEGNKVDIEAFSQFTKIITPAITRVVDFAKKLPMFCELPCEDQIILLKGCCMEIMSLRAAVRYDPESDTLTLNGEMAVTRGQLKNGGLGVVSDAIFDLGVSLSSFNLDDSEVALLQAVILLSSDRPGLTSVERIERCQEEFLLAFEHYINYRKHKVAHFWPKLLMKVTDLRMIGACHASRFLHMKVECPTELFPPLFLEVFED
chicken Estrogen Receptor (ESR1), ESR1 (gene 396099), sequence (P06212 whole entry, looked up, the tested form may be a part): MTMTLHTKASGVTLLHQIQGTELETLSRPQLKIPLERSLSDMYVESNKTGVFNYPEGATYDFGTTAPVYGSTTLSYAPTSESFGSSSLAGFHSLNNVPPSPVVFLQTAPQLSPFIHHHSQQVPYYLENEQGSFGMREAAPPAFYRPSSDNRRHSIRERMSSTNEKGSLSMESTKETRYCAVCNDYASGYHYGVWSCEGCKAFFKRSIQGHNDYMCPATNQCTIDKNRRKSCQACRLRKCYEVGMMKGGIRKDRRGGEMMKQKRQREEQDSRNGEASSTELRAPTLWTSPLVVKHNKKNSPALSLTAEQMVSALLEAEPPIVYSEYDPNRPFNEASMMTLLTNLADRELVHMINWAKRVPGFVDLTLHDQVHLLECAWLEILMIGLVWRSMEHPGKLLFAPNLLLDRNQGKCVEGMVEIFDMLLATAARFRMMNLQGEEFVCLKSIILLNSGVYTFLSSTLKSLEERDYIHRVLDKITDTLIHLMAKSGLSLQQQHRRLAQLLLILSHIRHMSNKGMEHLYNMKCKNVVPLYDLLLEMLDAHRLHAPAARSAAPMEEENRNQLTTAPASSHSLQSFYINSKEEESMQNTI
human Beta-secretase (BACE), BACE1 (gene 23621), sequence (P56817 whole entry, looked up): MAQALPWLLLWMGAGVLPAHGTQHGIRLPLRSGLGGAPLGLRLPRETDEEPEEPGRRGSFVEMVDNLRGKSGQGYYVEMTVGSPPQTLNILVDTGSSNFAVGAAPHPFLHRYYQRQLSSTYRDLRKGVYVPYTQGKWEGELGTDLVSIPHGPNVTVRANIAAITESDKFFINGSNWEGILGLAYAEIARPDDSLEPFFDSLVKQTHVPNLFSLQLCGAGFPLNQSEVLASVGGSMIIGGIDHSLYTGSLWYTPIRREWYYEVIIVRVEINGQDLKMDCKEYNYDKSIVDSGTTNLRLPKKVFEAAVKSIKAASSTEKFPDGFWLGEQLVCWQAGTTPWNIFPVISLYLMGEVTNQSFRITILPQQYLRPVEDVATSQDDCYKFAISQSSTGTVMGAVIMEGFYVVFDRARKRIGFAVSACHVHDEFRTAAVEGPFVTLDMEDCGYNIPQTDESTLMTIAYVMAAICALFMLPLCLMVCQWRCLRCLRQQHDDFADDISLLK

On to `O=c1c2ccccc2c(=O)c2c1cc(Cl)c1[nH]c3c([nH]c12)c(Cl)cc1c(=O)c2ccccc2c(=O)c13`, for which the AC50 was 12.4 µM (active) in [1] and 0.732 µM (active) in assay [2]. Besides, the outcome in assay [3] was inactive.

`CC1CCCC1.[C-]#[O+].[C-]#[O+].[C-]#[O+].[Mn]`: the compound was classed as inactive in assay [4] and in [5].

Turning to `CCOC(=O)NC(=S)Nc1ccccc1NC(=S)NC(=O)OCC`, in the assay on rat CYP3A1, gene 25642, the AC50 is 1.53 µM (active).

Consider `C=CC(=O)OCC(CC)CCCC` (stereo not given), for which the results for the AC50 with DIO1 (gene 1733), in the assay with DIO2 (gene 1734) and in the assay with DIO3 (gene 1735) were 19.4 µM (active), 23.8 µM (active) and 47 µM (active), respectively.

As for `CC(C)CCCCCCCOC(=O)c1ccccc1C(=O)OCCCCCCCC(C)C`, the result in [6], in [7], in assay [8], in [9], in assay [10] and in assay [11] was inactive. For the same compound, the outcome in assay [12], in assay [13], in assay [14], in assay [15] and in assay [16] was inactive.

As to `Nc1ccc(-c2ccc(N)c(N)c2)cc1N`, the AC50 in assay [1] is 10.2 µM (active).

Regarding `CC(C)(c1cc(Cl)c(O)c(Cl)c1)c1cc(Cl)c(O)c(Cl)c1`, the AC50 in [6] was 3.55 µM (active); in assay [7], 2.02 µM (active); in assay [8], 24.3 µM (active); in [9], 23.9 µM (active); in assay [14], 17.9 µM (active); in the assay on DIO1 (gene 1733), 73.9 µM (active). The values for the AC50 with DIO2 (gene 1734) and in the assay on DIO3 (gene 1735) were 94.3 µM (active) and 41.8 µM (active), respectively. Also, the call in assay [10], in [11], in assay [12], in assay [13], in [15] and in assay [16] was inactive.

Consider `CC1(C)[C@H](C(=O)O[C@H](C#N)c2cccc(Oc3ccccc3)c2)[C@@H]1C=C(Br)Br`, for which the result with rat CYP3A1, gene 25642 was inactive.

On to `O=C(CCl)c1ccccc1`, for which the result in assay [4] was inactive.

Regarding `Cc1ccc(OP(=O)(Oc2ccc(C)cc2)Oc2ccc(C)cc2)cc1` (tested in a mixture with another compound), the result in [3] and in assay [5] was inactive.

Consider `BrCBr`, for which the compound was classed as inactive in assay [2].

Source of the values: PubChem BioAssay (EPA / NIEHS).
